LYPLA1 inh: counter-screen for PME1 inhibitors: inhibitors of human LYPLA1 | recombinant LYPLA1, FP-Rh probe fluorescence polarization | actives 0.16% (n = 320,000) | O75608 | inhibition, % at 5.9 µM | AID 2174;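 active = inhibition above the mean of all tested compounds plus 3 SD, set per campaign, cut at about 14% in these data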;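 note: inhibitors block serine hydrolase probe labeling of LYPLA1 so polarization falls; 0% = enzyme with DMSO and 100% = wells lacking LYPLA1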
Target sequence (O75608 whole entry, looked up): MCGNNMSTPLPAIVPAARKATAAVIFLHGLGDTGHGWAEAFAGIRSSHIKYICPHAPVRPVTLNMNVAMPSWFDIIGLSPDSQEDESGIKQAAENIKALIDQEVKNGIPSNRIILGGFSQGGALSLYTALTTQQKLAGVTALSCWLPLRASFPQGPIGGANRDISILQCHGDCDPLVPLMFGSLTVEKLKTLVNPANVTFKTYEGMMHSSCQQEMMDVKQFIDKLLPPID
PME-1 inh: PME-1 (human) inhibition; inhibition, % at 5.9 µM; recombinant PME-1, FP-Rh probe fluorescence polarization; actives 0.53% (n = 320,000);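 active = inhibition above the campaign mean of all compounds plus 3 SD, cut at about 26% in these data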;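 note: competitive labeling of PME-1 active site by serine hydrolase directed probe; 0% = PME-1 with DMSO and 100% = wells lacking PME-1 enzyme; inhibitors block probe labeling so polarization falls and inhibition rises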
Fam108B counter: counter-screen for RBBP9 inhibitors: inhibitors of mouse Fam108B | recombinant Fam108B, FP-Rh probe fluorescence polarization | inhibition, % at 9.51 µM | actives 0.33% (n = 300,000);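 active = inhibition above the screen mean inhibition plus 3 SD, computed separately per campaign, cut at about 18% in these data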;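 note: inhibitors lower polarization as less probe binds the enzyme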
LYPLA2 inh: blocks human lysophospholipase 2, a PME1 counter-screen; recombinant LYPLA2, FP-Rh probe fluorescence polarization; actives 0.38% (n = 320,000); inhibition, % at 5.9 µM;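 active = inhibition above the screen-wide mean plus 3 SD, limit set per campaign, cut at about 26% in these data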;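 note: 0% = LYPLA2 with DMSO and 100% = wells lacking LYPLA2 enzyme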
PP1 inh: counter-screen for PP5 inhibitors: inhibitors of human PP1-alpha; P62136; purified PP1alpha, OMFP fluorescence; inhibition, % at 6.7 µM; actives 0.9% (n = 320,000);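 active = inhibition above the mean inhibition of all tested compounds plus 3 SD, computed separately for each screening campaign, cut at about 15% in these data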
Target sequence (P62136 whole entry, looked up): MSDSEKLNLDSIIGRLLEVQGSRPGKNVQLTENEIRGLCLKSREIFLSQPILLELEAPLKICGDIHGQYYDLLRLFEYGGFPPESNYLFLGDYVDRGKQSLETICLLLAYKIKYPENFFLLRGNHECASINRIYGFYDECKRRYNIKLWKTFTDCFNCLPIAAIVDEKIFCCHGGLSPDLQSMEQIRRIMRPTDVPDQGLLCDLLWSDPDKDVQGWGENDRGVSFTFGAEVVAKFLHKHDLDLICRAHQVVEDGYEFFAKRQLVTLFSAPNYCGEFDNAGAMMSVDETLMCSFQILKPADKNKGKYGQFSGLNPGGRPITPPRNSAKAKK
PP5 primary: inhibitors of human protein phosphatase 5 (PP5); purified PP5c, OMFP substrate fluorescence; inhibition, % at 6.7 µM; actives 0.18% (n = 320,000);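 active = inhibition above the campaign's mean inhibition across all tested compounds plus 3 SD, cut at about 9.5% in these data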;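 note: 0% = DMSO only and 100% = 100 µM cantharidin control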
Fam108b inh conf: Fam108b (mouse) hydrolase inhibition, confirmation assay; actives 44% (n = 930); AID 1978; inhibition, % at 9.51 µM; recombinant Fam108b, FP-Rh probe fluorescence polarization; shares compounds with Fam108B counter;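 active = inhibition above a limit from the primary screen, the mean over all compounds plus 3 SD, cut at about 19% in these data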;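 note: 0% = median of active Fam108b wells and 100% = catalytically dead S170A mutant; inhibitors free the probe so polarization falls as inhibition rises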
Fam108b ABPP HTS: mouse ABHD17B inhibition; actives 44% (n = 260); shares compounds with Fam108B counter; AID 588649; recombinant Fam108b, gel-based ABPP, fluorophosphonate probe; inhibition, % at 20 µM; in the data active = inhibition above about 40%
The depositor's hits bear a star; · = no result shown. A selection: hits, their analogues and other compounds. The true share with any hit is near 1.8%.

SMILES | LYPLA1 inh | PME-1 inh | Fam108B counter | LYPLA2 inh | PP1 inh | PP5 primary | Fam108b inh conf | others
Cc1cc(C(=O)O)ccc1-n1c(C)ccc1C | 0.8 | -17.9 | 24.4* | -2.6 | 27.4* | 4.1 | 14.2
Cc1cccc(C(=O)Oc2ccccc2/C=N/Nc2ccc([N+](=O)[O-])cc2)c1 | -7.7 | 21.2 | 24.8* | 2.7 | 6.7 | 4.4 | 0.7
CCOC(=O)c1cc(-c2ccccc2)sc1NC(=O)CN1C(=O)NC(CC)(c2ccc(F)cc2)C1=O (stereo unspecified) | -10.5 | -26.1 | -22.3 | -20.9 | -0.5 | -0.2 | ·
CC(C)c1nc(N2CCN(C(=O)c3ccccc3)CC2)c(C#N)c2c1COC(C)(C)C2 | 3.7 | 8.6 | 0.7 | 3.3 | -1.7 | 5.7 | ·
CC1CC1C(=O)Nc1nc(-c2ccc(Cl)s2)cs1 (stereo unspecified) | -7.2 | -0.1 | 20.4* | -11.4 | -4.7 | 4.9 | -4.7
CCN(CC)c1nc2c3c(nc4c(c3c1C#N)CC(=O)N4c1ccc(Cl)cc1)NC(C)=N2 | -9.7 | 27.0* | 23.6* | -4.0 | 13.8 | 1.0 | 18.2*
Cc1ccc(S(=O)(=O)N2CCN(C(=O)c3ccccc3Cc3ccccc3)CC2)c(C)c1 | -4.0 | 11.3 | -0.3 | 1.1 | 1.8 | 2.0 | ·
CCOC(=O)c1c(NC(=O)Nc2ccccc2)sc(C)c1C | -6.8 | 20.9 | 22.2* | -3.0 | 4.2 | 4.0 | 5.9
O=C(COc1ccc(/C=N/NC(=O)c2ccncc2)cc1)Nc1ccc([N+](=O)[O-])cc1 | -5.7 | -4.0 | -3.2 | -4.3 | -3.1 | 1.0 | ·
CC(=O)c1cccc(NS(=O)(=O)c2ccc(N/C=C\C(=O)c3ccc(F)cc3)cc2)c1 | -23.0 | -15.0 | 22.0* | -27.9 | 4.1 | 6.5 | -6.4
Cc1nc2scc(-c3ccccc3)c2c(=O)o1 | 0.6 | -1.8 | 33.8* | 6.7 | -1.6 | -1.3 | 61.2* | Fam108b ABPP HTS=85.0*
O=[N+]([O-])c1cccc(N/N=C/c2cccc3ccccc23)c1 | -1.8 | 24.6 | 25.6* | 17.1 | 3.0 | 2.7 | 22.7*
Cc1[nH]c2c(C)cccc2c1CCNC(=O)c1ccc2c(c1[N+](=O)[O-])C(=O)c1ccccc1C2=O | -2.5 | 31.2* | 23.5* | 8.2 | 9.5 | 0.1 | 30.3* | Fam108b ABPP HTS=60.0*
Cc1ccc(NCN2C(=O)C3C4C=CC(C4)C3C2=O)cc1 (stereo unspecified) | 1.1 | -0.1 | -0.3 | -0.2 | -0.5 | 0.4 | ·
O=C(NN=Cc1cc(Cl)c(O)c(Cl)c1)c1cc2c(ccc3ccccc32)o1 | · | · | · | · | · | · | · | Fam108b ABPP HTS=0.0
Nc1ccc(C#Cc2ccc3sc4ccccc4c(=O)c3c2)cc1 | -7.3 | 7.4 | 22.2* | -6.9 | 5.4 | -0.5 | -3.4
COc1cccc(S(=O)(=O)NCc2ccc(C(=O)N3CCN(c4ccccc4)CC3)cc2)c1 | 2.1 | 4.9 | -0.6 | 20.2 | -0.2 | 1.9 | ·
CC(C)CN(C(=O)CN1C(=O)NC(c2ccccc2)(c2ccccc2)C1=O)C1CCS(=O)(=O)C1 (stereo unspecified) | -0.7 | 24.6 | · | -0.8 | 1.3 | 2.1 | ·
Cc1c(Br)c(=O)oc2c(Br)c(O)c(O)cc12 | 5.1 | 13.6 | 24.7* | 3.0 | -3.3 | 2.2 | 21.0*
Cc1ccc2c(c1C)NC(C(=O)O)C1CC=CC21 (stereo unspecified) | -2.8 | -2.7 | 22.7* | 9.2 | 9.3 | 1.7 | 7.8
c1coc(C2Nc3cccc4cccc(c34)N2)c1 | -7.8 | 8.1 | 22.1* | -1.9 | 1.7 | 0.3 | 18.3*
Brc1ccc(C2=Nc3cccc4cccc(c34)N2)o1 | -3.6 | 2.8 | 19.5* | -1.2 | 1.3 | 1.3 | 12.1
O=C(N/N=C/c1ccc([N+](=O)[O-])cc1)c1ccc(COc2ccccc2-c2ccccc2)cc1 | -10.6 | -10.6 | 25.6* | -11.4 | -3.3 | 3.9 | 2.6
CC1(C)CC(NC(=O)C2CCN(S(=O)(=O)c3ccc(F)cc3)CC2)CC(C)(C)N1 | 6.1 | -0.1 | 1.1 | 6.5 | -0.5 | 1.9 | ·
O=C(N/C(=C\c1ccccc1)C(=O)N1CCOCC1)c1cccc(Br)c1 | -2.6 | -4.1 | 1.0 | 2.9 | -11.3 | -1.0 | ·
SMILES | LYPLA1 inh | PME-1 inh | Fam108B counter | LYPLA2 inh | PP1 inh | PP5 primary | Fam108b inh conf | others
NC(=O)c1ccc([N+](=O)[O-])cc1SCc1ccccc1 | 3.1 | 5.7 | 7.0 | 14.7 | -1.9 | 0.1 | ·
O=[N+]([O-])c1ccc(Nc2nc(N/N=C/c3cccc(F)c3)nc(N3CCCC3)n2)cc1 | -24.7 | -25.6 | -3.3 | -35.0 | 8.3 | 1.0 | ·
CCCCCC(=O)Nc1ccc(C(=O)COC(=O)CN2C(=O)NC3(CCCC3)C2=O)cc1 | -1.6 | -1.8 | 0.6 | 0.4 | -2.2 | -0.6 | ·
Cc1cccc(-c2nc(Nc3ccc(N4CCOCC4)cc3)c3ccccc3n2)c1 | -10.9 | 19.3 | 20.1* | -7.2 | 2.7 | 3.7 | 1.5
Cc1cc(C)nc(SCc2ccc(C(=O)NN=Cc3cccc(O)c3O)cc2)n1 | · | · | · | · | · | · | · | Fam108b ABPP HTS=90.0*
O=c1oc(-c2ccccc2F)nc2scc(-c3ccccc3)c12 | -3.1 | -11.9 | 55.4* | -4.3 | -5.6 | -2.3 | 54.4* | Fam108b ABPP HTS=80.0*
O=C(O)C1C2C=CC(C2)C1C(=O)Nc1cccc(Cl)c1 (stereo unspecified) | 2.3 | -1.5 | -0.7 | 2.7 | 1.2 | 2.0 | ·
Cc1ccc(O)c(NC(=S)NC(=O)Cc2ccc(Cl)cc2)c1 | 2.1 | 1.5 | -2.5 | 4.1 | -0.4 | 4.6 | ·
CCOC(=O)c1ccc(N2CCN(c3ccc(F)cc3)CC2)c(NC(=O)Nc2cccc(OC)c2)c1 | -5.9 | 17.4 | 36.4* | -18.8 | 4.0 | 3.0 | -7.3
CS(=O)(=O)Nc1ccccc1C(=O)OCC(=O)N1CCC(c2ccccc2)=N1 | 1.3 | -7.3 | · | 11.4 | 0.0 | 2.1 | ·
Cc1ccc(NC(=O)Cc2nc(CCl)cs2)cc1 | -3.6 | 0.8 | -0.9 | -1.5 | -3.2 | -2.6 | ·
COc1ccccc1OCC(O)CN1CCN(C(=O)c2ccccc2)CC1 (stereo unspecified) | 0.1 | -4.8 | 3.1 | 7.0 | -12.3 | -0.9 | ·
Cc1nc2ccccc2c(=O)n1N=C/C=C/c1ccccc1 | · | · | · | · | · | · | · | Fam108b ABPP HTS=0.0
CCn1c2ccccc2c2cc(NC(=O)c3cc(OC)c(OC)c(OC)c3)ccc21 | -6.9 | 12.9 | 18.7* | -4.6 | 0.5 | 7.6 | -5.3
C=C1SC(Nc2c(C)cc(C)cc2C)=NC12CCCCC2 | -1.7 | -1.0 | -1.4 | -1.3 | 4.7 | -0.2 | ·
CCc1cc(C(Cc2ccc3ccccc3n2)=NO)c(O)cc1O | · | · | · | · | · | · | · | Fam108b ABPP HTS=40.0*
CC(=O)C1=C(O)C(=O)N(CCc2c[nH]c3ccccc23)C1c1ccc(O)cc1 (stereo unspecified) | -2.5 | 3.5 | -2.5 | 3.5 | 5.2 | 1.5 | ·
CCCCOc1ccc(C(=O)NCC(=O)NCC(c2cccs2)N2CCOCC2)cc1 (stereo unspecified) | -3.5 | 3.6 | · | 5.2 | -5.4 | 1.4 | ·
O=[N+]([O-])c1ccc(N/N=C/c2cccc(O)c2O)cc1 | -11.0 | 33.2* | 19.2* | -7.4 | 2.7 | 0.8 | 93.2*
CCCSc1nnc(NC(=O)c2sc3nc(-c4cccs4)ccc3c2N)s1 | -7.9 | 42.4* | 21.5* | 6.9 | 14.4 | -0.7 | -106.5
